Source: PubChem BioAssay (NCI)
Compounds without any hit were thinned out: in the full panel of roughly 83,000, 20% have a hit.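 A percent growth of 40 corresponds to 60% growth inhibition; 0 means no net growth; -100 means all cells died. Active threshold: below 10.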 Activity calls are given as the source filed them.

Tests used:
Assay in all cases: NCI-60 one-dose screen, 48 h (100 = growth as untreated, 0 = no growth, -100 = all killed)
Conditions in all cases: 10 µM unless noted
[1] = test system: SR leukemia
[2] = test system: RPMI-8226 leukemia
[3] = test system: OVCAR-8 ovarian
[4] = test system: OVCAR-5 ovarian
[5] = test system: OVCAR-4 ovarian
[6] = test system: SK-OV-3 ovarian
[7] = test system: IGROV1 ovarian
[8] = test system: OVCAR-3 ovarian
[9] = test system: HS 578T breast
[10] = test system: NCI/ADR-RES ovarian

Measured: growth

C#Cc1cc(C(=O)Nc2ccc(CNCCN3CCOCC3)c(C(F)(F)F)c2)ccc1C
inactive: [1] 67.8% | [2] 74.5% | [3] 105% | [4] 98.6% | [5] 79.1% | [6] 94.1% | [7] 101% | [8] 94.1% | [9] 81.4% | [10] 94.3%

Cc1ccc(/C(N)=N/C(N)=N/c2nc3ccccc3s2)cc1
inactive: [1] 21.1% | [2] 78.3% | [3] 78.8% | [4] 111% | [5] 105% | [6] 134% | [7] 67.3% | [8] 106% | [9] 112% | [10] 31.1%

NC1[C@H]2CN(c3cnc(C(=O)Nc4cc(F)cc5cccnc45)cn3)C[C@@H]12 (stereo not given in full)
inactive: [2] 68.9% | [3] 87.7% | [4] 77.3% | [5] 17.4% | [6] 93.2% | [7] 29.4% | [9] 77.2% | [10] 85.3%
active: [1] 8.36% | [8] 2.08%

C#CCn1cc(/C=N/Nc2nc(-c3ccc(Br)cc3)cs2)c2ccccc21
inactive: [1] 119% | [2] 110% | [3] 101% | [4] 97.4% | [5] 107% | [6] 91.1% | [7] 74.9% | [8] 108% | [9] 101% | [10] 101%

COc1ccccc1/C=C1\Oc2ccc(O)c(O)c2C1=O
inactive: [1] 99.6% | [2] 93.5% | [3] 94.1% | [4] 105% | [5] 84% | [6] 105% | [7] 98.7% | [8] 102% | [9] 87.9% | [10] 98.5%

CCC(=C(c1ccc(OCCN2CCCCCC2)cc1)c1ccc(OCCN2CCCCCC2)cc1)c1ccc(Cl)cc1
inactive: [4] 58.3% | [5] 47.2% | [6] 96.7% | [8] 30.8% | [10] 29.4%
active: [1] -5.89% | [2] -29.7% | [3] 2.46% | [7] 2.76% | [9] -51%

CC1=C(C)C(=O)C(Nc2ccc(C)cc2)=C(Br)C1=O
inactive: [1] 43.6% | [2] 55.2% | [3] 92.7% | [4] 108% | [5] 75.6% | [6] 85.5% | [7] 94.5% | [8] 105% | [9] 96.7% | [10] 95.7%

CCOC(=O)c1ccc(NC2=C(Cl)C(=O)c3nc(C)ccc3C2=O)cc1
active: [2] 4.69% | [5] -62.7% | [7] 7.95% | [8] -18.8%
inactive: [1] 22.6% | [3] 68.4% | [4] 91.5% | [6] 94.4% | [9] 50.2% | [10] 45.9%

CC(=C(c1ccc(OCCCN(C)C)cc1)c1ccc(OCCCN(C)C)cc1)c1ccc(Cl)cc1
inactive: [1] 21.7% | [2] 79.3% | [3] 100% | [4] 100% | [5] 108% | [6] 103% | [7] 87.1% | [8] 91.1% | [9] 81.8% | [10] 95.2%

CN1CCN(c2ccc(Nc3nc(NCCCNS(=O)(=O)c4cccc5ccccc45)c4sccc4n3)cc2)CC1
inactive: [4] 10.8% | [10] 13.5%
active: [1] 4.12% | [2] -2.5% | [3] 5.7% | [5] -35.6% | [6] -18% | [7] 6.32% | [8] -62.7% | [9] -25%

O=C(CCCCCCNC(=O)C(O)(O)C(F)(F)F)Nc1nc2ccccc2s1
inactive: [1] 16.7% | [2] 13.5% | [5] 35.9% | [9] 12.5%
active: [3] 8.26% | [4] 1.89% | [6] -26.3% | [7] -3.25% | [8] -38.8% | [10] 1.87%

COc1ccc2c(c1)c(-c1nc(N)nnc1-c1c[nH]c3ccccc13)cn2C
inactive: [1] 14.8% | [2] 41.8% | [3] 51.3% | [4] 72.2% | [5] 66.4% | [6] 63% | [7] 30.5% | [8] 19.7% | [9] 35.3% | [10] 49.8%

O=C(CSc1nc2ccccc2c(=O)n1CCc1ccccc1)Nc1ccc(S(=O)(=O)Nc2ccc(Cl)nn2)cc1
inactive: [1] 95.9% | [2] 102% | [3] 92% | [4] 95.8% | [5] 93.1% | [6] 94.1% | [7] 95.6% | [8] 98.8% | [9] 97.1% | [10] 91.7%

O=S(=O)(NCCCNc1nccc(-c2[nH]c(-c3ccccc3)nc2-c2ccc(F)c(O)c2)n1)c1ccc(C(F)(F)F)cc1
inactive: [2] 16.2% | [3] 69.7% | [4] 136% | [5] 67.8% | [6] 78.4% | [7] 63.1% | [8] 33.6% | [9] 48.9% | [10] 89%
active: [1] 1.01%

O=C(CSc1nnc(-c2cccs2)n1-c1ccccc1)Nc1ccccc1F
inactive: [1] 25.3% | [2] 88.7% | [3] 95.1% | [4] 100% | [5] 95.1% | [6] 96.4% | [7] 84.9% | [8] 86.9% | [9] 91.6% | [10] 49.2%

CNCCN(C)c1ccc(Nc2cc(NC3CC3)n3ncc(C#N)c3n2)cc1NC(C)=O
inactive: [2] 12.2% | [3] 21.7% | [10] 45.5%
active: [1] 6.13% | [4] 7.68% | [5] 2.94% | [6] -13.6% | [7] -18.3% | [8] -16.9% | [9] -19%

CCCCCCN1C=C/C(=C\C(=O)n2ccc3ccccc32)c2ccccc21
inactive: [1] 54.3% | [2] 12.7% | [3] 73.8% | [4] 90.9% | [5] 33.3% | [6] 59.9% | [7] 42.9% | [8] 58.4% | [9] 84.9% | [10] 84.7%

C=C(C)[C@@H]1CC[C@]2(COCCCNCCCN)CC[C@]3(C)[C@H](CC[C@@H]4[C@@]5(C)CC[C@H](O)C(C)(C)[C@@H]5CC[C@]43C)[C@@H]12
active: [1] -33.1% | [2] -35.3% | [3] -40.4% | [4] -95.3% | [5] -68.5% | [7] -82.9% | [8] -77.5% | [9] -49.1% | [10] -65.5%
inactive: [6] 105%

CCCC/C(=C\c1ccc(O)c(O)c1)C(=O)NC(Cc1ccccc1)C(=O)C(=O)NCCc1ccc(OC)cc1 (stereo not given)
inactive: [1] 105% | [2] 89.7% | [3] 97.2% | [4] 99.3% | [5] 92.7% | [6] 105% | [7] 96.8% | [8] 93.7% | [9] 91.8% | [10] 101%

Cn1cc(-c2nc(N)nnc2-c2c[nH]c3ccc(Br)cc23)c2cc(F)ccc21
inactive: [1] 50% | [2] 80.2% | [3] 96.8% | [4] 110% | [5] 94.5% | [6] 118% | [7] 73% | [8] 99.6% | [9] 96.4% | [10] 89.8%

O=C(CN1CCN(c2cc(=O)[nH]c3ccc(F)cc23)CC1)N(c1ccccc1)c1ccccc1
inactive: [1] 90.8% | [2] 115% | [3] 108% | [4] 102% | [5] 101% | [6] 109% | [7] 99.8% | [8] 109% | [9] 101% | [10] 102%

COc1ccc(OC)c(NC(=O)CCCCCCNC(=O)C(O)(O)C(F)(F)F)c1
inactive: [1] 12.9% | [2] 20.9% | [3] 23.4% | [4] 26.3% | [5] 86.7% | [7] 55.2% | [8] 40.5% | [9] 49.7% | [10] 32.8%
active: [6] 6.28%

Cc1ccc2c(n1)C(=O)C(Cl)=C(Nc1ccc(C#N)cc1)C2=O
inactive: [1] 15.3% | [2] 55.1% | [3] 91.5% | [4] 106% | [6] 106% | [7] 68.4% | [9] 97.7% | [10] 98%
active: [5] -98.5% | [8] 4.24%

COc1ccc(-c2cnc(NC(=O)CCCCCCNC(=O)C(O)(O)C(F)(F)F)s2)cc1
inactive: [1] 13.2% | [2] 14%
active: [3] -3.57% | [4] 4.6% | [5] -9.83% | [6] -19.3% | [7] -18.7% | [8] -50.6% | [9] 9.86% | [10] -2.38%

Cc1cc2nc(C(Cl)Cl)nc(-c3ccc(S(=O)(=O)N(C)C)cc3)n2n1
inactive: [1] 11.8% | [2] 55.3% | [3] 33.9% | [4] 67.3% | [5] 57.2% | [6] 50.5% | [7] 23.1% | [8] 78.4% | [9] 72.7% | [10] 26.3%

CC1=C(C)C(=O)C(Nc2cccc(C(=O)OC(C)(C)C)c2)=CC1=O
active: [8] 6.18%
inactive: [1] 81.8% | [2] 75.8% | [3] 82.2% | [4] 98.3% | [5] 34.9% | [6] 90.5% | [7] 72.9% | [9] 79.4% | [10] 76%
